# Measurements as given in the supplement of paper PMC6555819.
# What was measured:
# Assay in all cases: PBM binding z-score (relative to random genomic background probes); higher = stronger binding; sequences stand for … in GC…GCGATTGACAGCGTAGAATGAAGG
# [1] = system: FXR:RXRa (NR concentration 270 nM, RXRa partner concentration 90 nM)
# How it was run: (§1)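 Binding z-scores take random background probes as their reference. They come from custom Agilent 4×180K protein-binding microarrays incubated 1 h with ligand-free nuclear receptor dimers, with antibodies against each partner (one per run) detecting binding. Scanned fluorescence was regression-normalized.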
# [2] = system: LXRa:RXRa (NR concentration 270 nM, RXRa partner concentration 90 nM)
# How it was run: as §1
# [3] = system: LXRa homodimer (NR concentration 270 nM)
# How it was run: as §1
# [4] = system: LXRb:RXRa (NR concentration 270 nM, RXRa partner concentration 90 nM)
# How it was run: as §1
# [5] = system: LXRb homodimer (NR concentration 270 nM)
# How it was run: as §1
# [6] = system: PPARa:RXRa (NR concentration 270 nM, RXRa partner concentration 90 nM)
# How it was run: as §1
# [7] = system: PPARg:RXRa (NR concentration 180 nM, RXRa partner concentration 90 nM)
# How it was run: as §1
# [8] = system: PPARg:RXRa 270nM:90nM, anti-RXR (NR concentration 270 nM, RXRa partner concentration 90 nM)
# How it was run: as §1
# [9] = system: PPARg:RXRa 30nM:10nM, anti-RXR (NR concentration 30 nM, RXRa partner concentration 10 nM)
# How it was run: as §1
# [10] = system: PPARg:RXRa 90nM:30nM, anti-RXR (NR concentration 90 nM, RXRa partner concentration 30 nM)
# How it was run: as §1
# [11] = system: PPARg:RXRa DBDmut IVT, anti-RXR (DBD mutation: RXRa K156A/R161A, NR concentration 270 nM, RXRa partner concentration 90 nM)
# How it was run: as §1
# [12] = system: PPARg:RXRa IVT, anti-PPARg (NR concentration 270 nM, RXRa partner concentration 90 nM)
# How it was run: as §1
# [13] = system: PPARg DBDmut:RXRa IVT, anti-PPARg (DBD mutation: PPARg1 K132A/R137A, NR concentration 270 nM, RXRa partner concentration 90 nM)
# How it was run: as §1
# [14] = system: PPARg DBDmut IVT, anti-PPARg (DBD mutation: PPARg1 K132A/R137A, NR concentration 270 nM)
# How it was run: as §1
# [15] = system: PPARg homodimer (NR concentration 180 nM)
# How it was run: as §1
# [16] = system: PXR:RXRa (NR concentration 270 nM, RXRa partner concentration 90 nM)
# How it was run: as §1
# [17] = system: PXR homodimer (NR concentration 270 nM)
# How it was run: as §1
# [18] = system: RARa:RXR (NR concentration 270 nM, RXRa partner concentration 90 nM)
# How it was run: as §1
# [19] = system: RARa homodimer (NR concentration 270 nM)
# How it was run: as §1
# [20] = system: RARb:RXRa (NR concentration 270 nM, RXRa partner concentration 90 nM)
# How it was run: as §1
Sequence,PBM binding z-score [1],PBM binding z-score [2],PBM binding z-score [3],PBM binding z-score [4],PBM binding z-score [5],PBM binding z-score [6],PBM binding z-score [7],PBM binding z-score [8],PBM binding z-score [9],PBM binding z-score [10],PBM binding z-score [11],PBM binding z-score [12],PBM binding z-score [13],PBM binding z-score [14],PBM binding z-score [15],PBM binding z-score [16],PBM binding z-score [17],PBM binding z-score [18],PBM binding z-score [19],PBM binding z-score [20]
TCTTGTAGATCAGCAGGTTAAGAGAGCTGGCCAA,-0.327,-0.11,-0.629,0.359,-0.638,0.689,-0.415,1.35,2.45,1.77,1.29,0.366,-0.495,-0.454,-0.22,0.214,-0.483,0.282,-0.593,0.113
GCATATAGGTAATACAAGGCGAAAGTCCGATTGT,0.229,0.00213,0.175,-0.106,-0.482,0.752,0.874,0.503,0.39,0.229,4.13,2.28,0.423,0.106,0.176,0.00476,-0.179,0.458,-0.221,-0.0161
CCAGACAGGCGAGAAGGTAACTCAGCCTCGATTA,-0.951,-0.595,-0.499,-0.97,-1.31,-0.764,-0.0182,-0.949,-0.723,-0.947,-0.678,-0.816,-0.981,-2.1,-0.649,-1.02,-0.455,-0.88,-0.498,-0.619
ATCTCTAGGTAACATGTTCAGTGAAAGAGAGGAC,0.248,0.254,-0.139,0.402,0.902,0.519,1.15,1.25,0.432,1.07,3.39,2.6,1.47,1.39,-0.116,0.0539,-0.0105,0.322,-0.388,0.433
ACTTACGGGTCAACGAGGTTATAACACGCGTATA,7.16,5.41,1.28,5.13,1.29,5.9,5.93,5.54,2.6,4.07,3.68,4.21,3.33,2.76,4.28,5.81,4.42,5.84,2.39,4.37
GGAACGATGGCAAAGTTGATAGCATCTGTCGACG,-0.553,-0.632,-0.475,-0.708,-0.97,0.994,1.79,3.3,1.16,2.88,-0.422,-0.327,0.0385,-1.16,-0.819,-0.402,-0.23,-0.727,-1.19,-0.325
ACTAGCAGGGCAAGGGTCACTCAAGATTAGTCCG,2.88,2.84,0.175,2.76,-0.693,4.79,8.91,7.48,7.19,7.64,2.1,4.69,-0.137,-0.877,1.91,3.4,-0.121,4.49,0.318,3.46
CTCGAAAGGTCGTGCGCAGGTGAGTATACCAAAC,5.71,4.35,0.33,3.84,0.153,5.58,3.34,4.47,1.36,2.98,0.325,2.29,0.196,0.413,1.83,3.65,-0.0048,4.48,0.0809,4.19
GCTTATAGATCAAGGTTAAGAAAGACTAAGCTAA,0.198,0.766,-0.148,0.438,-0.382,1.4,0.991,1.57,0.403,1.13,0.775,0.678,0.643,0.713,0.58,0.457,-0.0715,0.879,0.134,0.997
ATCTCGAGGTAACCAAGTTCAGTGAATGCCGAAC,0.65,1.14,0.25,0.608,-0.105,1.25,0.211,0.361,-0.167,0.304,0.433,1.72,0.594,0.0274,-0.0303,3.06,2.57,1.04,-0.305,1.5
CAAACTGGGTCAAAGGTCAAAGTCGAGCCAACCA,7.83,7.07,4.88,6.89,2.4,7.41,14.1,11.2,13.5,13,8.32,8.37,2.08,2.33,4.84,6.91,2,8.83,2.4,5.44
GCATATAGGTAATACACGGTGAAAGTCCGATTGT,0.145,0.988,0.163,-0.0915,-0.496,0.9,0.912,0.806,0.349,0.684,3.87,2.67,0.895,1.01,0.267,0.213,0.115,0.564,0.666,-0.0307
ATATGTATGTTACATCCGGGTCATTCAGGCTATG,1.15,1.58,0.696,2.06,0.763,2.94,1.75,1.55,0.754,1.22,3.22,3.46,1.61,1.67,1.16,2.54,1.37,2.59,0.761,1.52
ACAGACAGGTGAGTCAAGGTAACTCAGCTGGACG,1.06,-0.203,-0.155,-0.37,-0.551,0.333,0.647,-0.164,-0.257,-0.347,0.393,0.646,-0.696,-0.663,-0.248,0.238,-0.645,0.569,-0.253,0.669
TCATATAGGTAAATTCTAGGTGAAAGTCCGATCT,1.45,1,0.27,0.797,0.0785,2.29,1.84,3.22,4.21,3.75,3.83,4.08,1.26,1.32,1.09,0.778,0.524,1.22,1.61,0.593
ATCTCTGGGTAAAGTTCAGTGAAAGATCGATAGA,1.19,1.87,1.6,1.39,1.23,2.87,4.06,5.26,3.21,4.78,1.98,2.87,0.904,1.34,1.32,2.12,1.91,1.55,1.47,2.73
